Source: PubChem (National Center for Advancing Translational Sciences (NCATS))
FLuc inh-1 – Firefly luciferase inhibition profiling of diverse chemical library using quantitative high-throughput screening; Luciferin 4-monooxygenase (Photinus pyralis), P08659; purified P. pyralis luciferase, luminescence, biochemical; Potency, µM (series often up to 115 µM), usual class: inhibitors; 2.5% of 76,000 active; also: nearly all actives have a fitted effect of over 65% in size
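Purified P. pyralis luciferase (10nM final) in 50mM Tris acetate pH 7.5, 10mM Mg acetate, 0.01% Tween-20, 0.05% BSA with 10uM D-luciferin and 10uM ATP. Compounds titrated qHTS. Luminescence imaged on CCD.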
3T3 cytotox – Cytotoxic Profiling in NIH 3T3 Cell Line of Diverse Libraries Using Quantitative High-Throughput Screening; NIH 3T3 viability, CellTiter-Glo ATP luminescence, 48-72 h; Potency, µM (titrated, usually from 96.7 µM), hits mostly inhibitors; 4.3% of 94,000 active; also: nearly all actives have a fitted effect of over 55% in size
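Cells were seeded at 400 per well, treated with pin-transferred compound, and kept 48 or 72 hr at 37 °C before CellTiter-Glo addition and luminescence imaging of cellular ATP.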
HEK cytotox – Cytotoxic Profiling in HEK 293 Cell Line of Diverse Libraries Using Quantitative High-Throughput Screening; HEK 293 viability, ATP luminescence (CellTiter-Glo), 48-72 h; Potency, µM (top dose mostly 115 µM), actives largely listed as inhibitors; 6.6% of 94,000 active; AID 1345083, 2018; also: nearly all actives have a fitted effect of over 60% in size
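HEK 293 seeded at 250 cells/well receive compound via pintool. After 48 or 72 hr at 37 degree Celsius, 5% CO2 and 95% humidity, CellTiter-Glo is dispensed and luminescence read following 10 min at room temperature.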
hNpr1 antagonist – Natriuretic polypeptide receptor (hNpr1) antagonism - Primary qHTS | Atrial natriuretic peptide receptor 1 (Homo sapiens), P16066 | HEK293 hNpr1 GloSensor cGMP, ANP-stimulated luminescence | Potency, µM (doses to about 46.3 µM), hits mostly inhibitors | 1.6% of 76,000 active | AID 1347048, 2019; calls by dose curve; also: nearly all actives have a fitted effect of over 60% in size
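HEK293 cells stably expressing human Npr1 and cGMP GloSensor pGS-40F, loaded 2 h with 2% GloSensor reagent, given compound 30 min at room temperature. Luminescence read before and 20 min after 0.1 nM hNppA.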
FLuc SDR no ATP – Firefly luciferase (FLuc-C-HiBiT) SDR gain of signal screen - without ATP; shares compounds with FLuc inh-1; Purified FLuc-C-HiBiT, Nano-Glo HiBiT luminescence, no ATP; Potency, µM (top dose mostly 32.7 µM), actives largely listed as activators; 7.8% of 1,300 active; AID 1963318, 2024; also: nearly all actives have a fitted effect of over 55% in size
FLuc SDR ATP – Firefly luciferase (FLuc-C-HiBiT) SDR gain of signal screen - plus ATP. Potency, µM (series often up to 32.7 µM), actives largely listed as activators. 8.7% of 1,300 active. shares compounds with FLuc inh-1. purified FLuc-C-HiBiT + ATP, HiBiT complementation luminescence;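 also: signal reports ligand binding via conformational change of the enzyme rather than luciferase catalysis; nearly all actives have a fitted effect of over 55% in size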
FLuc inh-2 – Firefly luciferase (FLuc-C-HiBiT) enzymatic inhibition screen - Functional assay | shares compounds with FLuc inh-1 | purified FLuc-C-HiBiT enzyme, luciferin luminescence | Potency, µM (doses to about 32.7 µM), actives largely listed as inhibitors | 42% of 1,300 active | AID 1963320, 2024; also: nearly all actives have a fitted effect of over 70% in size
A number is an active result; . = inactive; ? = inconclusive; / = no result shown. An excerpt weighted towards active compounds, which were near 11% of everything screened. Unless noted, calls follow the shape of the dose curve; as a rule, active = well fitted curve in the direction sought with a large enough effect; inconclusive = small, poorly fitted or top-dose-only effect, or another doubt; inactive = no such curve, though single readings can be large; an effect the other way counts as inactive or inconclusive.

SMILES | FLuc inh-1 | 3T3 cytotox | HEK cytotox | hNpr1 antagonist | FLuc SDR no ATP | FLuc SDR ATP | FLuc inh-2
Cc1ccc(Cl)cc1-n1nnc(-c2nsc(NC(=O)c3ccccc3Cl)n2)c1C | / | / | / | / | . | . | .
O=C(c1ccc(F)cc1Cl)N1CCC2(CC1)NC(=O)N(Cc1ccccc1)C2=O | . | . | ? | . | / | / | /
COc1ccc(-c2cc(N3CCCC(NC(=O)c4cc(OC)cc(OC)c4)C3)n[nH]2)cc1 (stereo not drawn) | 5.6µM | ? | ? | . | . | . | ?
O=C(Nc1cccc(F)c1)Nc1ccc2n(c1=O)C[C@H]1C[C@@H]2CN(C(=O)c2ccc(F)cc2)C1 | 10µM | ? | 40µM | . | . | . | ?
Cc1ccc(C2Cn3nnc(C(=O)N4CCC(C(=O)NCc5ccncc5)CC4)c3CO2)cc1 (stereo not drawn) | 14µM | . | . | . | . | ? | ?
COc1ccc2c(C)c(-c3nc(C4CCOC4)no3)oc2c1 (stereo not drawn) | 13µM | ? | ? | . | . | . | .
COCC(=O)NC1CCN(c2ccccc2)C1=O (stereo not drawn) | . | . | . | . | / | / | /
c1coc(-c2nnc([C@H]3CCN(Cc4cc5ccccc5o4)C3)o2)c1 | . | . | . | . | / | / | /
CC(=O)Nc1cccc(-c2cc3c(cn2)CN(Cc2ccccc2)CCN3)c1 | 14µM | ? | ? | . | . | . | ?
Cc1ccc(C(=O)Nc2ccc3oc(-c4cccnc4)nc3c2)c(Cl)c1 | / | / | / | / | . | . | ?
CC(C)C(=O)Nc1ccc(C2(C(=O)N3CCCC3)CCCCC2)cc1 | . | . | . | . | / | / | /
Cc1ccc(CC(=O)NC2CCN(c3cc(-c4cccs4)[nH]n3)C2)cc1 (stereo not drawn) | . | ? | ? | . | / | / | /
c1ccc2ncc(CN3CCC[C@H]3c3nc(-c4ccc(OC5CCCCC5)nc4)no3)cc2c1 | . | ? | ? | ? | / | / | /
Cc1cc2cc(-c3c(C)noc3C)nc(-c3ccsc3)c2o1 | . | ? | ? | . | / | / | /
COc1ccccc1-c1nc2nccc(-c3ccncc3)n2n1 | . | ? | . | . | / | / | /
Cc1ccc2nc(-c3ccc(NC(=O)COc4ccccc4C(C)(C)C)cc3)sc2c1 | / | / | / | / | . | . | ?
Oc1cc(-c2nc3ccccc3s2)cc2c1OCCN(Cc1cccn1-c1ccccn1)C2 | / | / | / | / | . | . | .
O=C(O)CCC(=O)N1CCCC2(Cc3ccccc3N(C(=O)C3CCCC3)C2)C1 (stereo not drawn) | / | ? | . | / | / | / | /
COc1ccc(-c2cc(N3CCCC(NC(=O)c4ccc(OC)cc4OC)C3)n[nH]2)cc1 (stereo not drawn) | 13µM | ? | 45µM | . | . | . | ?
CC(=O)N1CCNc2cc(-c3cccc(F)c3)ncc2C1 | / | / | / | / | . | . | ?
CCCCN(C)S(=O)(=O)c1ccc(C(=O)Nc2ccc(-c3nc4ccc(C)cc4s3)cc2)cc1 | / | / | / | / | . | . | .
COc1cccc(N2CCN(C(=O)[C@H]3CCC[C@H]3NC(=O)c3ccc(OC)nc3)CC2)c1 | . | . | ? | . | / | / | /
CCN1C(=O)CCN(C(=O)c2ccco2)CC12CCOCC2 | / | . | . | / | / | / | /
COc1cccc2cc(-c3nnc(-c4ccc(Cl)cc4)o3)c(=O)oc12 | / | / | / | / | . | ? | ?
CN1C(=O)C2(CCN(S(=O)(=O)c3ccccc3)C2)c2ccccc21 (stereo not drawn) | . | ? | ? | . | / | / | /
SMILES | FLuc inh-1 | 3T3 cytotox | HEK cytotox | hNpr1 antagonist | FLuc SDR no ATP | FLuc SDR ATP | FLuc inh-2
CCc1ccc2nc(N3CCC(C(=O)O)CC3)sc2c1 | / | / | / | / | 2.5µM | 0.07µM | 0.035µM
CN(C)c1ccc(-c2nc(C3CCOC3)no2)cc1 (stereo not drawn) | 4µM | . | ? | ? | . | ? | ?
CCOc1ccc(C(=O)Nc2cc(-c3nc4cc(OC)ccc4o3)ccc2C)cc1[N+](=O)[O-] | / | / | / | / | . | . | ?
O=C(Nc1ccccc1)N1CCc2nc(C3CC3)nc(-c3ccc(Cl)cc3)c2C1 | . | ? | ? | . | . | . | .
CN(c1ccc(NC(=O)Nc2ccc(OC(F)(F)F)cc2)cc1)c1ccnc(Nc2cccc(S(N)(=O)=O)c2)n1 | / | / | / | / | . | . | .
COc1ccc(-c2cc(N3CCCC(NC(=O)c4cc(OC)c(OC)c(OC)c4)C3)n[nH]2)cc1 (stereo not drawn) | 6.3µM | ? | ? | . | . | . | 5.6µM
Fc1cccc(Nc2nc(-c3ccccc3)no2)c1 | 3.2µM | ? | ? | ? | . | . | 7µM
c1ccc(CNc2nc(-c3ccccc3)no2)cc1 | 14µM | ? | ? | ? | . | . | ?
Cc1ccc(C2Cn3nnc(C(=O)N4CCC(C(=O)NC5CC5)CC4)c3CO2)cc1 (stereo not drawn) | 10µM | . | . | . | . | ? | ?
COc1ccc(C2Cn3nnc(-c4noc(COc5cccc(C)c5)n4)c3CO2)cc1 (stereo not drawn) | . | . | ? | . | / | / | /
COCCN1CCNc2cc(-c3cccc(N(C)C)c3)ncc2C1 | / | / | / | / | . | ? | 16µM
O=S(=O)(c1cccc(Cl)c1)n1c(/C=C/c2ccccc2Cl)nc2ccccc21 | / | / | / | / | 1.6µM | ? | 0.18µM
Oc1cc(-c2nc3ccccc3s2)cc2c1OCCN(Cc1cccn1-c1ncccn1)C2 | / | / | / | / | . | . | .
Cc1ccc(NC(=O)Cn2ccn3nc(-c4ccc(F)cc4)c(CO)c3c2=O)c(C)c1 | . | ? | ? | . | / | / | /
COc1ccc(-c2cc(N3CCCC(NC(=O)c4ccc(OC)c(OC)c4)C3)n[nH]2)cc1 (stereo not drawn) | 3.2µM | ? | ? | . | ? | ? | 3.9µM
Cc1cc(C2CC(C(=O)NCc3ccc4c(c3)OCO4)CN(C(=O)c3ccccc3)C2)ccc1F (stereo not drawn) | . | ? | ? | . | / | / | /
CC(=O)N1CCN(c2ncnc3c2CN(C2CCCNCC2)C(=O)CN3C)CC1 (stereo not drawn) | / | . | . | / | / | / | /
Cc1cn2nc(C(=O)Nc3ccc4c(c3)OCCO4)cc2c(N(C)Cc2ccccc2)n1 | 10µM | ? | . | . | . | . | ?
CCN1c2cc(C(=O)Nc3ccc(Br)cc3)ccc2C(=O)N2CCCCC21 (stereo not drawn) | . | ? | ? | . | / | / | /
Cc1nncn1C1CCN(S(=O)(=O)c2ccccc2)CC1 | . | . | . | . | / | / | /
